Reference: PubChem BioAssay AID686978 (National Center for Advancing Translational Sciences (NCATS), 2013)
Among all 420,000 compounds or so, about 64,000 (15%) were called active. About 27% were inconclusive and are not listed. Only a sample is shown. Values without a mark were called inactive. The call rests on the fitted dose curve; in most records, active means well fitted inhibition curve with a large enough effect; inconclusive means small, poorly fitted or top-dose-only effect; inactive means flat fitted curve, though single readings scatter.

experiment: qHTS for Inhibitors of human tyrosyl-DNA phosphodiesterase 1 (TDP1): qHTS in cells in absence of CPT; details: DT40 Tdp1-/- hTDP1 cells, no CPT, ATP luminescence, 48 h; activity change, negative = growth inhibition: at 46.2 µM (top of the series); further: nearly all actives have a fitted effect of over 55% in size
How it was run: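 DT40 Tdp1-/-;hTDP1 cells, no CPT (DMSO vehicle only), 400 cells/well; compounds pin-transferred; ≥48 hr, 37 °C; CellTiter-Glo 30 min RT dark, luminescence read.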
On the % scale 0 is the no-effect control and ±100 the full control effect; potency means the concentration at half of the fitted maximal effect.

SMILES	activity change, negative = growth inhibition [%]	Potency
O=C(NC(=S)Nc1ccc(Cl)c(C(=O)O)c1)c1cncc(Br)c1	24.7	
C1CC1Cc1noc(CN2CCN(CC3CC3)CC2)n1	-8.02	
CC(=O)c1ccc(-c2nnc(CCC(=O)N(C)Cc3cnc4ccccn34)o2)s1	-11.2	
O=C(N[C@H]1CC[C@H](CC(=O)N2CCCCC2)O[C@@H]1CO)c1cccc(F)c1	2.47	
CCOc1ccc(N(CC(=O)Nc2cccc(OC)c2)S(C)(=O)=O)cc1	9.81	
Cc1nonc1NC(=O)c1oc2ccccc2c1C	15.9	
Cc1ccc(-c2cc(C(=O)Nc3nn[nH]n3)c3ccccc3n2)c(C)c1	1.44	
O=[N+]([O-])/C=C1\CCCCCN1	-11.2	
COc1ccc(CCn2c(NCCCN3CCOCC3)nc3c2c(=O)[nH]c(=O)n3C)cc1	-9.49	
Cc1c(C(=O)N/N=C/c2ccccc2)[nH]c2c([N+](=O)[O-])cccc12		0.92 µM (active)
O=S(=O)(c1ccc(Br)cc1)c1nc(-c2ccccc2)oc1NCc1cccnc1	-18.3	
CN1CCN(S(=O)(=O)c2ccc(NC(=O)c3ccco3)cc2)CC1	3.04	
O=C(c1cccs1)c1cn(CCOc2ccc(Cl)cc2)c2ccccc12		7.31 µM (active)
N#Cc1ccccc1S(=O)(=O)N1CCN(Cc2c(O)ccc3ccccc23)CC1	0.994	
CCC(C)N(C(=O)COC(=O)C1C(C(=O)OC)=C(C)NC(C)=C1C(=O)OC)C1CCS(=O)(=O)C1 (configuration not stated)	18.7	
Cc1cc(C)cc(NC(=O)C2CCN(c3nc(C)cc(C)n3)CC2)c1	-8.01	
O=C(COc1ccccc1)OCc1cc(=O)n2nc(-c3cccs3)sc2n1	-13.5	
O=S(=O)(NCCc1nnc2ccc(SCc3ccc(Cl)cc3Cl)nn12)c1ccccc1		14.6 µM (active)
CN1CCN(c2ccc(S(=O)(=O)Nc3ccccc3)cc2[N+](=O)[O-])CC1		9.2 µM (active)
CC(C)(C)NS(=O)(=O)CC12CCC(CC1=O)C2(C)C (configuration not stated)	8.13	
Cc1cc(C)cc(NC(=O)CSc2nc(=O)n(CCN3CCOCC3)c3c2CCC3)c1	-14.7	
CCOC(=O)c1c(NC(=O)NC(C)(C)C)sc2c1CCN(C)C2	-0.308	
Cc1csc(NC(=O)Nc2ccccc2[N+](=O)[O-])n1	-20.3	
CCCc1nnc(NC(=O)c2cccs2)s1	6.66	
O=C(CN1CCN(c2ccccc2F)CC1)c1ccc2c(c1)OCO2	-2.9	
Cc1cc(C(=O)NC2CCN(Cc3ccccc3)CC2)n[nH]1	-5.37	

SMILES	activity change, negative = growth inhibition [%]	Potency
CCNS(=O)(=O)c1cc(-c2nnc(Nc3cccc(C(F)(F)F)c3)c3ccccc23)ccc1C		5.8 µM (active)
Cc1ccc(-c2cc(=O)c3ccc(F)cc3[nH]2)cc1		13 µM (active)
O=C(NNS(=O)(=O)c1ccc(F)cc1)C1CCCCC1	-11.3	
O=C(Nc1nnc(CCOCCOCCc2nnc(NC(=O)c3ccco3)s2)s1)c1ccco1	-5.18	
COc1ccc(-c2oc3ncnc(NCCCO)c3c2-c2ccc(OC)cc2)cc1		16.4 µM (active)
COc1cc(OC)c(NC(=O)Cc2ccc(-n3c(C)nc4cccnc43)cc2)cc1Cl		14.6 µM (active)
CC1(C)CC(=O)c2sc(N)nc2C1	3.79	
Oc1[nH]c2ccc(Br)cc2c1N=Nc1nn[nH]n1	0.673	
CCCCN(C(=O)CSCc1ccc(C)cc1)c1c(N)n(Cc2ccccc2)c(=O)[nH]c1=O		25.9 µM (active)
O=C(NCc1ccc2c(c1)OCO2)c1cc(F)c(F)cc1Cl	6.94	
COc1ccc(NC(=O)C2COc3ccccc3O2)cc1 (configuration not stated)	-5.89	
CCCCSc1[nH]c(=O)c(C(=O)OCC)cc1C#N	-13.7	
CC(C)[C@H](NC(=O)OCc1ccccc1)C(=O)OCc1ccccc1	-26.4	
COc1ccc(NC(=O)NN2CCN(C)CC2)c(OC)c1	22.4	
Cc1ccc(S(=O)(=O)CC(=O)Nc2nnc(C)s2)cc1	3.14	
CCOCCCNC(=O)Cc1cc(=O)[nH]c(=O)[nH]1	-0.0606	
Cc1ccn2c(=O)nc(SCC(=O)NCc3ccc4c(c3)OCO4)nc2c1	-45.9	
CCN1C(=O)/C(=C\N2CCN(c3cccc(Cl)c3)CC2)SC1=S		16.4 µM (active)
O=C(NNC1=C(C(=O)C(F)(F)F)CCC1)c1ccncc1		1.64 µM (active)
CC(C)Cc1nc(Cl)c(C#N)c2c1CCC2	-18.1	
CCc1nnc(NS(=O)(=O)c2ccc(NS(=O)(=O)c3ccccc3)cc2)s1	-8.83	
CC(C)c1ccc(C(=O)NCCCc2ccccc2)cc1	-16.9	
CC(NC(=O)C(=O)NN=C1CCC(C(C)(C)C)CC1)c1ccccc1 (configuration not stated)	4.32	
N#CCCn1c(=O)c(-c2cc(F)cc(F)c2)nc2cnc(Oc3ccccc3)nc21	-15.8	
O=C(c1ccc(NS(=O)(=O)c2ccc3[nH]c(=O)[nH]c3c2)cc1)N1CCCCC1	-0.463	
Cc1nnc2n1N=C(c1ccccc1)CS2	-0.421	
